Laboratory results: PubChem BioAssay (NCI)
This is part of a sample that, as a whole, favours compounds with a hit. Of some 83,000 tested, about 20% had one in any assay.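 The test compound was applied at a single concentration to cells in 96-well plates for 48 hours, and percent growth was recorded.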 Activity calls are given as the source filed them. Rule for the calls: active = growth percent below 10; inactive = the rest.

Tests used:
Assay in all cases: NCI-60 one-dose screen, 48 h (100 = growth as untreated, 0 = no growth, -100 = all killed)
Conditions in all cases: 10 µM unless noted
NCI-H23 lung = system: NCI-H23 lung
NCI-H226 lung = system: NCI-H226 lung
NCI-H322M lung = system: NCI-H322M lung
HOP-62 NSCLC = system: HOP-62 NSCLC
NCI-H460 lung = system: NCI-H460 lung
NCI-H522 lung = system: NCI-H522 lung
A549/ATCC NSCLC = system: A549/ATCC NSCLC
786-0 renal = system: 786-0 renal
COLO 205 colon = system: COLO 205 colon
DU-145 prostate = system: DU-145 prostate
MALME-3M melanoma = system: MALME-3M melanoma
MDA-MB-231 breast = system: MDA-MB-231 breast
RXF 393 renal = system: RXF 393 renal
SF-268 CNS = system: SF-268 CNS
SF-295 CNS = system: SF-295 CNS
SF-539 CNS = system: SF-539 CNS
UACC-257 melanoma = system: UACC-257 melanoma
M14 melanoma = system: M14 melanoma
K-562 leukemia = system: K-562 leukemia

Measured: growth

CC(C)(C)OC(=O)N1CCCN(CCNc2nccc(-c3c(-c4cccc(O)c4)nc4sccn34)n2)S1(=O)=O
inactive: NCI-H23 lung 94.1% | NCI-H226 lung 91.1% | NCI-H322M lung 92.6% | HOP-62 NSCLC 115% | NCI-H460 lung 91.4% | NCI-H522 lung 92.4% | A549/ATCC NSCLC 101% | 786-0 renal 87.3% | COLO 205 colon 46.2% | DU-145 prostate 85% | MALME-3M melanoma 17.9% | MDA-MB-231 breast 84.3% | RXF 393 renal 78.5% | SF-268 CNS 110% | SF-295 CNS 112% | SF-539 CNS 104% | UACC-257 melanoma 62.3% | M14 melanoma 16.7%

CC(C)(C)c1nn(-c2ccccc2)c2c1C(=O)CSC(c1ccccc1Cl)N2 (stereo not drawn)
inactive: NCI-H23 lung 38.3% | NCI-H226 lung 36.4% | NCI-H322M lung 35.1% | HOP-62 NSCLC 27.6% | NCI-H460 lung 22.4% | NCI-H522 lung 11.7% | A549/ATCC NSCLC 39.8% | 786-0 renal 25.7% | DU-145 prostate 26.7% | MALME-3M melanoma 53.5% | MDA-MB-231 breast 66% | SF-268 CNS 50.4% | SF-539 CNS 15.7% | UACC-257 melanoma 77.4% | M14 melanoma 11.2%
active: COLO 205 colon 2.17% | RXF 393 renal -10.4% | SF-295 CNS -13.4%

COc1cc(OC)c2sc(-c3ccc(-n4cncc4-c4ccc(OC)c(N)c4)cc3)nc2c1
inactive: NCI-H23 lung 87.4% | NCI-H226 lung 94% | NCI-H322M lung 105% | HOP-62 NSCLC 117% | NCI-H460 lung 78% | NCI-H522 lung 79.9% | A549/ATCC NSCLC 62.7% | 786-0 renal 79.2% | COLO 205 colon 111% | DU-145 prostate 93.5% | K-562 leukemia 54.7% | MALME-3M melanoma 82.4% | MDA-MB-231 breast 75.5% | RXF 393 renal 75.4% | SF-268 CNS 87.3% | SF-295 CNS 69.4% | SF-539 CNS 84.1% | UACC-257 melanoma 94.3% | M14 melanoma 79.9%

CCC(=O)OCc1ccc(OC)cc1
inactive: NCI-H23 lung 99% | NCI-H226 lung 101% | NCI-H322M lung 110% | HOP-62 NSCLC 109% | NCI-H460 lung 111% | NCI-H522 lung 106% | A549/ATCC NSCLC 107% | 786-0 renal 101% | COLO 205 colon 113% | DU-145 prostate 123% | K-562 leukemia 94.4% | MALME-3M melanoma 124% | MDA-MB-231 breast 101% | RXF 393 renal 118% | SF-268 CNS 115% | SF-295 CNS 101% | SF-539 CNS 93.5% | UACC-257 melanoma 96.6% | M14 melanoma 100%

COc1ccc(-c2nc3ccccc3n3cccc23)cc1
inactive: NCI-H23 lung 86.1% | NCI-H226 lung 94.7% | NCI-H322M lung 96.6% | HOP-62 NSCLC 116% | NCI-H460 lung 112% | NCI-H522 lung 101% | A549/ATCC NSCLC 102% | 786-0 renal 100% | COLO 205 colon 120% | DU-145 prostate 119% | K-562 leukemia 96.3% | MALME-3M melanoma 127% | MDA-MB-231 breast 97.9% | RXF 393 renal 135% | SF-268 CNS 109% | SF-295 CNS 114% | SF-539 CNS 101% | UACC-257 melanoma 109% | M14 melanoma 100%

COc1cc(/C=C/c2cc(/C=C/c3ccc(O)c(OC)c3)n(C(=O)Nc3ccc(F)c(Cl)c3)n2)ccc1O
inactive: NCI-H322M lung 12.6% | NCI-H522 lung 10.9% | MDA-MB-231 breast 12.2%
active: NCI-H23 lung -12.9% | NCI-H226 lung -4.32% | HOP-62 NSCLC -7.78% | NCI-H460 lung 4.43% | A549/ATCC NSCLC 5.9% | 786-0 renal -32.9% | COLO 205 colon -59.4% | DU-145 prostate -11.8% | K-562 leukemia -3.9% | MALME-3M melanoma -16.8% | RXF 393 renal -57.6% | SF-268 CNS 6.57% | SF-295 CNS -55.3% | SF-539 CNS -16.6% | UACC-257 melanoma -15.9% | M14 melanoma -21.9%

Cc1cc(-c2ccccc2)on1
inactive: NCI-H23 lung 106% | NCI-H226 lung 99.4% | NCI-H322M lung 90.5% | HOP-62 NSCLC 92.9% | NCI-H460 lung 112% | NCI-H522 lung 97.9% | A549/ATCC NSCLC 104% | 786-0 renal 95.2% | COLO 205 colon 109% | DU-145 prostate 111% | MALME-3M melanoma 102% | MDA-MB-231 breast 105% | RXF 393 renal 119% | SF-268 CNS 103% | SF-295 CNS 100% | SF-539 CNS 88.8% | UACC-257 melanoma 109% | M14 melanoma 105%

CC1=CCC2C1CC=C(C)C(CC[C@H]1[C@@](C)(O)CCC3OC(C)(C)[C@H](OC(=O)c4ccccc4)CC[C@@]31C)C2(C)C (stereo partly drawn)
inactive: NCI-H23 lung 65.2% | NCI-H226 lung 72.9% | NCI-H322M lung 96.3% | HOP-62 NSCLC 86% | NCI-H460 lung 97.1% | NCI-H522 lung 67.8% | A549/ATCC NSCLC 78.7% | 786-0 renal 70.9% | COLO 205 colon 112% | DU-145 prostate 106% | MALME-3M melanoma 111% | MDA-MB-231 breast 88% | RXF 393 renal 69.8% | SF-268 CNS 93.6% | SF-295 CNS 84.7% | SF-539 CNS 99.1% | UACC-257 melanoma 81.3% | M14 melanoma 90.1%
